# A selection: hits, their analogues and other compounds. The true share with any hit is near 1.3%.
# CCHFV vOTU inh: blocks the CCHF virus ovarian tumor domain protease; CCHFV vOTU protease, Pep-AMC fluorescence; 0.55% of 370,000 active; AID 651958; inhibition, % at 11.5 µM; in the data active means inhibition above about 30%; further: 0% = vehicle wells with enzyme and 100% = no enzyme wells
# BH1578 lux ind: quorum light induction in luxS cqsA deficient V. cholerae. V. cholerae BH1578 lux reporter, luminescence, 6 h. 0.16% of 350,000 active. activation, % at 18.7 µM. AID 588436; in the data active means activation mostly above about 9.7%, no sharp cut-off
# VHR inh abs: inhibitors of human VHR1 phosphatase (DUSP3); 0.52% of 290,000 active; AID 1654; P51452; recombinant VHR phosphatase, pNPP absorbance; inhibition, % at 13.3 µM; in the data active means inhibition above about 50%
# Target sequence (P51452 whole entry, looked up): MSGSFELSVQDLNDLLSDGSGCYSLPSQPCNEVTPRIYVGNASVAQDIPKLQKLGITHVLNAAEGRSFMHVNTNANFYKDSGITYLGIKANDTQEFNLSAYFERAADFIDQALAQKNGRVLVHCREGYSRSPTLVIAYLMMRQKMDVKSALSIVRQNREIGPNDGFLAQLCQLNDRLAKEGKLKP
# TcdB inh: inhibitors of Clostridioides difficile toxin B glycohydrolase; P18177; TcdB glycohydrolase enzymatic assay, plate reader; inhibition, % at 9.99 µM; 0.24% of 350,000 active; AID 652162; in the data active means inhibition above about 10%
# 3CLpro inhibitor: SARS-CoV 3CLpro protease inhibition | P0C6X7 | recombinant SARS-CoV 3CLpro, quenched FRET peptide cleavage | inhibition, % at 6 µM | 0.14% of 290,000 active | AID 1706; in the data active means inhibition above about 12%
# SSB-PriA inh: blocks PriA binding to SSB C-terminal tail; inhibition, % at 33 µM; AID 1272365; AlphaScreen SSBct-PriA binding, biotinylated peptide; 0.6% of 430,000 active; in the data active means inhibition mostly above about 37%, no sharp cut-off; inactive means mostly below about 20%;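 further: plate controls were negative control peptide for no effect and reference peptide for full effect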
# * hit, by the source's call; i = inactive; . = not tested or not shown.
SMILES,CCHFV vOTU inh,BH1578 lux ind,VHR inh abs,TcdB inh,3CLpro inhibitor,SSB-PriA inh
COc1ccc(OC)c(N(CC(=O)NC2CC3CCC2C3)S(=O)(=O)c2ccccc2)c1 (stereo not drawn),10.9,-5.6,59.1*,-1.1,0.1,8.8
O=C(N/C(=C/C=C/c1ccccc1)C(=O)N1CCCCC1)c1ccc([N+](=O)[O-])cc1,0.7,-0.3,5.5,0.2,-1.4,39.1*
CC1CCCN(c2ccc(C(=O)Nc3cccnc3)cc2[N+](=O)[O-])C1 (stereo not drawn),-7.0,-1.3,52.5*,6.4,5.0,21.8
COC(=O)c1sccc1NC(=O)Nc1cccc(C(C)=O)c1,5.4,-0.3,26.3,3.0,5.8,0.0
Nc1ccccc1C(=O)N1CCOCC1,.,.,.,.,.,-10.0
COc1cc(C=NNC(=O)CCc2n[nH]c(=O)[nH]c2=O)cc(OC)c1OC,.,.,.,.,.,-12.1
Clc1ccc(/C=N/Nc2nn[nH]n2)cc1,-1.2,i,53.8*,.,0.6,.
CCOc1ccc2nc(NC3=NC(C)(C)C=C(C)N3)nc(C)c2c1,-24.6,-16.7,14.5,.,-10.3,2.5
COc1ccc(Cl)cc1N(CC(=O)NC1CC2CCC1C2)S(=O)(=O)c1ccccc1 (stereo not drawn),16.3,-0.6,2.5,7.7,1.4,1.3
Cc1ccc(-n2nc3c(=O)n(CC(=O)NCc4ccc(C)o4)nc(C)c3c2C)cc1,-5.0,i,52.7*,-0.4,-4.3,-15.2
O=c1[nH]c2ccccc2n1C1=CCCC1,8.2,i,13.9,.,-2.0,-21.0
O=C(COC(=O)c1ccc(O)cc1O)Nc1nnc(-c2ccccc2)o1,7.9,5.6,.,1.5,.,56.6*
COC(=O)c1ccc(S(=O)(=O)N2CC(n3cc(-c4ccccc4)nn3)C2)cc1,.,.,.,.,.,0.0
NC(=O)NN=C1CC2CC1C1C=CCC21 (stereo not drawn),-4.8,i,.,13.6*,.,-15.1
O=S(=O)(NCC(c1ccsc1)N1CCc2ccccc2C1)c1ccc(F)cc1F (stereo not drawn),.,.,.,.,.,-10.0
Cc1ccc2nc3c(cc2c1)c(C)nn3-c1ccccc1,-9.6,1.9,-29.1,-3.6,-0.9,-77.6
Cc1cc(C(=O)NCCCOC(C)C)c2ccccc2n1,-16.8,-0.2,50.3*,.,-2.2,-16.9
COc1ccc(NC(=O)N2c3ccc(OC)cc3C(C)=CC2(C)C)cc1,15.7,-0.3,-8.4,.,-1.3,54.0*
O=[N+]([O-])c1cc(S(=O)(=O)N2CCCCC2)ccc1NCc1cccc(Cl)c1,1.8,-0.8,51.3*,.,0.0,19.2
O=C(Nc1nnc(-c2ccccc2)o1)c1cccc(N2C(=O)CCC2=O)c1,1.3,-2.6,2.9,.,8.6,-11.5
Cc1cc(C(=O)Nc2nc(-c3ccccn3)cs2)c(C)s1,.,.,.,.,.,62.1
Cc1cc(C)c(NC(=O)COC(=O)C2CCN(c3ccc(C(F)(F)F)cn3)CC2)c(Cl)c1,17.1,i,.,0.7,.,4.7
COc1ccc(N2C(N)=NC(N)=NC23CCCC3)cc1,6.1,i,29.1,.,0.6,-9.5
Cc1ccc(S(=O)(=O)N2CCOCC2)cc1C(=O)Nc1nc(-c2cccnc2)cs1,-17.0,-6.2,-2.0,1.2,-4.2,-11.9
CC[C@H](C)Nc1cc(C)nc2cc(-c3ccccc3OC)nn12,.,.,.,.,.,-2.0
SMILES,CCHFV vOTU inh,BH1578 lux ind,VHR inh abs,TcdB inh,3CLpro inhibitor,SSB-PriA inh
COc1ccccc1C(C)Nc1ccc(S(=O)(=O)N2CCOCC2)cc1[N+](=O)[O-] (stereo not drawn),.,.,.,.,.,70.2*
CC(=NN(C)c1ccccc1)c1c(O)[nH]c(=O)[nH]c1=O,.,.,.,.,.,-3.3
Cc1cc(C(=O)Nc2nc(-c3ccccn3)cs2)on1,.,.,.,.,.,94.3*
Cc1nc2cc(NC(=O)N3CCCCC3)ccc2n1C,-5.6,-0.5,-9.4,.,0.1,-7.3
COC(CNC(=O)NCc1ccc(F)cc1)c1ccc(C)s1 (stereo not drawn),.,.,.,.,.,4.0
Cc1ccnc(Nc2ccc(NCCNC(=O)Nc3ccc(F)c(Cl)c3)nn2)c1,.,.,.,.,.,96.0*
CSc1ccc2c(c1)sc(=NC(=O)Cc1cc(C)ccc1C)n2C,.,.,.,.,.,4.0
CCOC(=O)c1sc(=S)[nH]c1C,14.7,i,.,11.7*,.,-19.1
COc1ccc2nc(N(CCCn3ccnc3)C(=O)/C=C/c3cccs3)sc2c1,.,.,.,.,.,53.0*
O=C(Cn1ncccc1=O)N1CC(n2cc(-c3ccccc3)nn2)C1,.,.,.,.,.,-8.0
O=C(NNC(=S)Nc1ccc(Cl)c(Cl)c1)c1ccccn1,-3.5,-0.1,22.5,0.9,1.1,91.6*
O=C(NCc1ccc(F)cc1)c1ccc(N2CCc3ccccc32)c([N+](=O)[O-])c1,3.0,0.0,17.0,2.7,1.4,73.7*
Cc1cc2cc(CNS(=O)(=O)c3ccc4ccccc4c3)ccc2n1C,1.6,-0.1,2.4,0.9,-1.8,28.4
COc1ccccc1Nc1nc(-c2ccccn2)cs1,.,.,.,.,.,26.2
COc1ccc(Nc2ccc(S(=O)(=O)N3CCCCC3)cc2[N+](=O)[O-])cc1Cl,4.1,-0.2,-0.3,0.6,-6.2,49.3*
CCOc1cc(N2CCOCC2)c(OCC)cc1NC(=O)C(C)C,-4.3,0.0,15.2,-2.1,3.1,2.2
CC(=O)Nc1ccc(NC(=O)[C@@H]2CCCN2S(=O)(=O)c2ccc3c(c2)OCCO3)cc1,-3.0,-3.0,24.4,16.2*,-1.4,1.6
COc1ccccc1CN1CCCC(CN(CCN(C)C)C(=O)c2ccc(C)cc2)C1 (stereo not drawn),-0.7,-2.0,51.3*,1.3,-1.4,-3.4
CCN(CC)CCNc1ccc(C)c2sc3ccc(O)cc3c(=O)c12,-10.3,5.6,.,28.6*,.,68.5*
O=C(Nc1ccccc1)C1Cc2c(-c3ccccc3Oc3ccccc3)ccnc2O1 (stereo not drawn),2.5,-0.5,.,0.4,.,.
Cc1ccc(N(C)c2nc(N)nc(N)c2N=O)cc1,60.7*,.,.,-0.4,.,.
C/C(=N\N=C(/N)SC1CC(=O)N(c2ccccc2)C1=O)c1cccs1 (stereo not drawn),10.7,-1.5,9.7,.,3.1,.
CCN(CC)c1ccc(NC(=O)CCS(=O)(=O)c2ccc(Br)cc2)c(C)c1,5.1,i,52.3*,-6.4,1.2,7.5
CCCc1c(C(=O)NN=Cc2c(OC)ccc3ccccc23)nnn1-c1nonc1N,.,.,.,.,.,-1.6
O=S(=O)(Cc1cccc(F)c1)NCc1ccccc1-c1ccsc1,.,.,.,.,.,-15.0
SMILES,CCHFV vOTU inh,BH1578 lux ind,VHR inh abs,TcdB inh,3CLpro inhibitor,SSB-PriA inh
CNC(=O)CS(=O)(=O)C1CCN(S(=O)(=O)c2c(C)noc2C)CC1,.,.,.,.,.,-7.0
Cc1cccc(-c2nc3c(c(SCC(=O)N4CCOCC4)n2)COC(C)(C)C3)c1,0.3,i,59.8*,0.8,-0.6,-2.5
CCNC(=S)NNC(=O)c1ccccc1Cl,-15.4,-0.6,-2.9,.,-1.8,-4.2
CN1CCN(C(=O)c2cccc(-c3cc(O)c4ncccc4c3)c2)CC1,1.8,-0.8,.,-30.0,.,37.4
Oc1ccc(C=NNc2ccnc3cc(Cl)ccc23)cc1O,.,.,.,.,.,47.3*
CCOc1ccc(-c2csc(-n3nc(C)cc3NC(=O)c3ccccc3F)n2)cc1,.,.,.,.,.,-9.0
O=C(Nc1ccc(OCc2ccccc2)cc1)c1cn[nH]n1,.,.,.,.,.,-12.0

# Assay outcomes from PubChem BioAssay.
